Compound activity as filed in PubChem BioAssay.
Only a selection was taken, and hits are over-represented in it overall.
IDE exosite FP – insulin-degrading enzyme (human) exo-site inhibition; actives 6.3% (n = 17,000); AID 1259349; purified IDE, FL-6b probe fluorescence polarization; stronger effect = lower value; z-score at 20 µM;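 active = z-score of -3 or lower, meaning strong loss of probe binding signal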;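 also: His-tagged human IDE residues 42-1019 made in E. coli with 30 nM FL-6b probe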
Target sequence (P14735 42-1019 limits assumed): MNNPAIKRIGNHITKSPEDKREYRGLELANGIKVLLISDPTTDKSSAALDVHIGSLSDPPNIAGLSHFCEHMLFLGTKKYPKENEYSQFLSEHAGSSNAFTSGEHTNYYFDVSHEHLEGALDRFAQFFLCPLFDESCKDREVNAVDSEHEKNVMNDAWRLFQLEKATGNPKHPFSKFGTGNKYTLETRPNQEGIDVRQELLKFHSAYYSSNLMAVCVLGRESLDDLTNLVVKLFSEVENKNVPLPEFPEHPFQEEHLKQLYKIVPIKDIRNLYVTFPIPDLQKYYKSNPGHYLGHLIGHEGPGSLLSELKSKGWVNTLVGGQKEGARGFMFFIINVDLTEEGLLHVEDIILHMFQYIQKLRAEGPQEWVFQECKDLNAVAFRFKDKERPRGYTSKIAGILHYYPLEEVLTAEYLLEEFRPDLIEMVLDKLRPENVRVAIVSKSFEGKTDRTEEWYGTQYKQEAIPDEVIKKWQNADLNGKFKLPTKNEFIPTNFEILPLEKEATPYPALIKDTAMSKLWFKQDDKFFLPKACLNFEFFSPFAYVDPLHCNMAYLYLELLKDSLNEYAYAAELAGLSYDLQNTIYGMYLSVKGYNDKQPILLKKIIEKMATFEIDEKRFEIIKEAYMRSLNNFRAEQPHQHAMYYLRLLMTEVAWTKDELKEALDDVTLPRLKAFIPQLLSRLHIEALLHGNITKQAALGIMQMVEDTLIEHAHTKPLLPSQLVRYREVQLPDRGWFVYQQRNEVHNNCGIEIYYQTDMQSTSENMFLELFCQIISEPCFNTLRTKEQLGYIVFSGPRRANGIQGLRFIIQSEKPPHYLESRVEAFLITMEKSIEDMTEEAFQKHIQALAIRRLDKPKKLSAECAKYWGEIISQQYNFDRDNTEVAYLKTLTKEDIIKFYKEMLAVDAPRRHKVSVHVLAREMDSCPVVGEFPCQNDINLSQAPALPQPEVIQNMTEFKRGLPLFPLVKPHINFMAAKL
Numbers without * were called inactive.

SMILES	IDE exosite FP
O=C(NC1CCCCC1)N1CC(=O)N2[C@H](CO)[C@@H](c3ccc(-c4ccncc4)cc3)[C@H]2C1	-0.658
CC(C)NC(=O)N1CCCCN2[C@H](CO)[C@H](c3ccc(C#Cc4ccccc4F)cc3)[C@H]2C1	-4.49*
OC[C@H]1[C@@H](c2ccc(/C=C/c3ccccc3)cc2)[C@@H]2CN(Cc3cccnc3)CCCCN12	-4.4*
CCC(=O)N1C[C@@H](O)COC[C@@H]2O[C@H](CC(=O)NC)CC[C@H]21	0.271
O=C(N[C@@H]1C=C[C@@H](CC(=O)N2CCC(Cc3ccccc3)CC2)O[C@@H]1CO)c1cnccn1	1.13
COc1ccc2c3c(n(C)c2c1)[C@H](CO)N(CC1CC1)CC31CN(S(=O)(=O)c2cn(C)cn2)C1	-2.15
O=C(CN1CCOCC1)N1CCCCN2[C@@H](CO)[C@@H](c3ccc(-c4ccccc4)cc3)[C@@H]2C1	-1.34
N#C[C@@H]1[C@H](c2ccc(C#Cc3ccccc3F)cc2)[C@H](CO)N1C(=O)C1CCOCC1	-6.41*
COc1ccc2c3c(n(C)c2c1)[C@@H](CO)N(Cc1ccccc1OC)CC31CCN(CC2CC2)CC1	-1.67
COc1ccc(-c2ccc([C@H]3[C@@H](CO)N4C(=O)CN(C(=O)NC(C)C)C[C@@H]34)cc2)cc1	1.25
COc1cccc(C(=O)Nc2ccc3c(c2)C(=O)N(C)[C@H]2CC[C@H](CC(=O)N[C@H](C)c4ccccc4)O[C@H]2CO3)c1	-1.01
COc1ccccc1CN1C[C@@H]2N[C@H](C1)C2c1ccc(-c2ccc(C(=O)N(C)C)cc2)cc1 (stereo partly drawn)	-0.0925
CCC(=O)NC[C@H]1[C@@H](c2ccc(C3=CCCC3)cc2)[C@H](CO)N1C(=O)C1CC1	3.84
O=C(c1cccc(F)c1)N1CC(=O)N2[C@H](C1)[C@H](c1ccc(C#Cc3ccc(F)cc3)cc1)[C@@H]2CO	1.49
O=C(Nc1ccc(Cl)cc1)N1[C@@H]2CNC[C@H]1C2c1ccc(/C=C/c2ccccc2)cc1 (stereo partly drawn)	0.111
C/C=C/c1ccc([C@H]2[C@@H](CO)N[C@@H]2CNC(=O)Cc2ccccc2)cc1	0.743
Cc1ccccc1S(=O)(=O)N1[C@H](C#N)[C@H](c2ccc(-c3ccccc3)cc2)[C@@H]1CO	1.56
O=C(Nc1ccccc1)N1CC(=O)N2[C@H](C1)[C@@H](c1ccc(-c3ccc(F)cc3)cc1)[C@@H]2CO	-0.87
CCS(=O)(=O)N1CC2(C1)[C@@H](c1ccccc1)[C@@H](CO)N2Cc1ccccn1	0.0237
O=C1CNC[C@@H]2[C@H](c3ccc(-c4ccccc4F)cc3)[C@@H](CO)N12	0.604
COc1ccc(C#Cc2ccc([C@H]3[C@@H](CO)N4C(=O)CN(C(C)=O)C[C@@H]34)cc2)cc1	3.86
O=C(Nc1ccccc1F)N1CC(=O)N2[C@H](CO)[C@@H](c3ccc(C#Cc4ccc(F)cc4)cc3)[C@H]2C1	3.25
N#C[C@@H]1[C@@H](c2ccc(C#Cc3ccccc3F)cc2)[C@@H](CO)N1C(=O)C1CC1	-1.6
CC(C)CC#Cc1ccc([C@H]2[C@H](CO)N3C(=O)CN(C(=O)c4cnccn4)C[C@@H]23)cc1	0.23
O=C(C1CCC1)N1CC(=O)N2[C@H](C1)[C@H](c1ccc(-c3ccccc3F)cc1)[C@@H]2CO	-0.866
SMILES	IDE exosite FP
O=C(Nc1ccc(F)cc1)N1CC(=O)N2[C@H](CO)[C@@H](c3ccc(-c4cccc(F)c4)cc3)[C@@H]2C1	-2.2
O=C(c1cccnc1)N1CC(=O)N2[C@@H](CO)[C@H](c3ccc(-c4ccccc4F)cc3)[C@@H]2C1	0.458
N#Cc1ccc(-c2ccc([C@@H]3[C@@H]4CN(S(=O)(=O)Cc5ccccc5)C[C@H]3N4)cc2)cc1	-0.716
CO[C@@H]1CN(C)C(=O)c2cc(NC(=O)c3ccc(Oc4ccccc4)cc3)ccc2OC[C@@H](C)NC[C@@H]1C	-11.5*
O=C(NC1CCCCC1)N1CC(=O)N2[C@H](CO)[C@@H](c3ccc(-c4cccc(F)c4)cc3)[C@@H]2C1	-13*
COc1cccc(C#Cc2ccc([C@@H]3[C@H]4CN(C(=O)C5CC5)CC(=O)N4[C@H]3CO)cc2)c1	-0.0636
C[C@H]1CC=CC[C@H](c2ccc3c(c2)OCO3)NC(=O)[C@H](C)N(C)C(=O)c2ccccc2O1 (mixture of isomers)	-1.79
N#C[C@H]1[C@H](c2ccccc2)[C@@H](CO)N1C(=O)Cc1ccccc1	-0.417
O=C(C1CCOCC1)N1CC(=O)N2[C@H](CO)[C@H](c3ccc(Br)cc3)[C@H]2C1	0.691
O=C(CN1CCOCC1)N1CCCCN2[C@H](CO)[C@@H](c3ccc(-c4ccccc4F)cc3)[C@@H]2C1	-3.64*
CCCC#Cc1ccc([C@@H]2[C@@H](CO)N3C(=O)CN(C(=O)NC4CCCC4)C[C@H]23)cc1	0.867
C/C=C/c1ccc([C@@H]2[C@@H](CO)N3C(=O)CN(C(=O)c4cnccn4)C[C@H]23)cc1	1.49
Cc1cccc(-c2ccc([C@H]3[C@H](CO)N4C(=O)CN(C(=O)NC5CCCCC5)C[C@@H]34)cc2)c1	-16.3*
CNC[C@@H]1OCCCC[C@@H](C)Oc2ccc(NS(=O)(=O)c3ccc(F)cc3)cc2C(=O)N([C@@H](C)CO)C[C@@H]1C	0.35
